Rows were chosen to be rich in hits. Some 5% of all compounds tested hit in one or more screens of this group.
SENP6 block: SENP6 protease inhibition. Q9GZR1. Recombinant SENP6 catalytic domain, aminoluciferin luminescence. inhibition, % at 10 µM. 1.8% of 330,000 active;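 active means inhibition above about 50% at the single tested dose, limit read from the data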;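 further: plate controls were DMSO wells with enzyme for no effect and DMSO wells lacking enzyme for full effect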
AHR act: activators of human aryl hydrocarbon receptor. AHR-responsive luciferase reporter cells, luminescence. activation, % at 5 µM. AID 2796. P35869. 2.5% of 320,000 active; in the data active means activation above about 47%;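 further: 0% = vehicle wells and 100% = reference agonist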
EBI2 antag: antagonists of human EBI2 receptor. inhibition, % at 5 µM. P32249. EBI2 beta-arrestin recruitment, luminescence, 7a,25-OHC stimulated. 0.81% of 360,000 active; in the data active means inhibition above about 38%;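 further: enzyme fragment complementation signal reports receptor beta-arrestin coupling in cells; 0% = agonist plus DMSO wells and 100% = wells without agonist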
SENP7 block: inhibitors of human SENP7 protease. recombinant SENP7, Z-RLRGG-aminoluciferin luminescence, 40 min. inhibition, % at 5 µM. 1.5% of 330,000 active. AID 434973;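 active means inhibition above about 50% at the single test dose, limit read from the data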;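 further: plate controls were DMSO with enzyme for no effect and no enzyme buffer wells for full effect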
SENP8 block-1: inhibitors of human SENP8 protease. Q96LD8. purified SENP8, Z-RLRGG-aminoluciferin cleavage, luminescence. inhibition, % at 10 µM. 1.2% of 330,000 active; in the data active means inhibition above about 50%
Target sequence (Q96LD8 whole entry, looked up): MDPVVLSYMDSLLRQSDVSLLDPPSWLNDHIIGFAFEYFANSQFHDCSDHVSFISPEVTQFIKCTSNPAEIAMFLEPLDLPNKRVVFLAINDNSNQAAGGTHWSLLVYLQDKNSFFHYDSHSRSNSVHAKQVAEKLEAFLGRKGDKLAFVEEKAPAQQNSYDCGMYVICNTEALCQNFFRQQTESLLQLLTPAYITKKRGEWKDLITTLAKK
SENP8 block-2: inhibitors of human SENP8 protease. Q96LD8. recombinant SENP8, Nedd8 substrate fluorescence. inhibition, % at 20 µM. 0.64% of 360,000 active. AID 602440; in the data active means inhibition mostly above about 40%, no sharp cut-off; inactive means mostly below about 27%
The depositor's hits bear a star.

How did N#CC(C#N)=C/C=C(\Nc1ccc(Cl)cc1)c1ccc(Cl)cc1 do in these assays?
SENP6 block: -23.3; AHR act: 120.4*; EBI2 antag: 6.3; SENP7 block: 1.2; SENP8 block-1: 0.6; SENP8 block-2: -90.4

What do the screens show for `Brc1ccc(-c2nnc3sc(CNC4CCCC4)cn23)cc1`?
SENP6 block: -6.2; AHR act: 1.8; EBI2 antag: 40.4; SENP7 block: 0.5; SENP8 block-1: 13.1; SENP8 block-2: 12.9

How did CCOC(=O)c1c2c(n(-c3ccc(OC)cc3)c1C)C(=O)C(=O)c1ccccc1-2 do in these assays?
EBI2 antag: -3.3; SENP8 block-2: 110.3*

How did CC(=NCCc1ccccc1)C1=C(O)CSC1=O do in these assays?
SENP6 block: -19.0; AHR act: 48.9*; EBI2 antag: -0.9; SENP7 block: -6.6; SENP8 block-1: -7.2; SENP8 block-2: 25.5

What do the screens show for `COc1ccc(NC(=O)C2(C)Cc3c(-c4ccc(N(C)C)cc4)ccnc3O2)cc1` (stereo unspecified)?
EBI2 antag: 4.0; SENP8 block-2: inactive

How did CCOCC(=O)Nc1c(C(=O)Nc2ccc3c(c2)OCCO3)oc2ccccc12 do in these assays?
SENP6 block: -7.8; AHR act: 64.9*; EBI2 antag: -5.0; SENP7 block: 4.9; SENP8 block-1: 3.5; SENP8 block-2: -27.3

What do the screens show for `O=C(CN(Cc1ccccc1Cl)C(=O)c1csnn1)NCCc1ccccc1`?
SENP6 block: -21.5; AHR act: 2.6; EBI2 antag: 0.2; SENP7 block: -5.5; SENP8 block-1: -0.8; SENP8 block-2: 12.3

How did COc1ccccc1CNS(=O)(=O)c1cc(CN2C(=O)c3cccnc3C2=O)ccc1OC do in these assays?
SENP6 block: 4.7; AHR act: 0.2; EBI2 antag: 6.0; SENP7 block: -1.0; SENP8 block-1: -8.3; SENP8 block-2: 7.4

Results for COCCn1nnnc1C(c1ccccc1OC)N1CCN(c2ccccc2)CC1 (stereo unspecified) ?
SENP6 block: -29.7; AHR act: 66.9*; EBI2 antag: -5.1; SENP7 block: 2.9; SENP8 block-1: 1.1; SENP8 block-2: 21.8

Results for CCCCCCCCNCCS(=O)(=O)NCCCCCCCC ?
EBI2 antag: -1.5; SENP8 block-2: 5.1

How did O=C(Nc1ccccc1)N1CCC(c2ccccc2)C1 (stereo unspecified) do in these assays?
SENP6 block: 7.0; AHR act: -3.0; EBI2 antag: 28.9; SENP7 block: -0.8; SENP8 block-1: -5.3; SENP8 block-2: 15.2

Results for CC1CCc2sc(C(=O)N/N=C/c3ccc([N+](=O)[O-])cc3)cc2C1 (stereo unspecified) ?
SENP6 block: -18.2; AHR act: 65.5*; EBI2 antag: 10.1; SENP7 block: -1.0; SENP8 block-1: -8.9; SENP8 block-2: 2.2

What do the screens show for `CC(C)Cc1ccc(C(C)C(=O)Nc2ccccc2O)cc1` (stereo unspecified)?
SENP6 block: 14.9; AHR act: -3.3; EBI2 antag: -20.8; SENP7 block: -1.2; SENP8 block-1: 2.3; SENP8 block-2: -4.8

Results for O=[N+]([O-])c1ccc(/C=N/n2c(CO)nc3ccccc32)s1 ?
SENP6 block: 27.2; AHR act: 29.0; EBI2 antag: 3.6; SENP7 block: 28.3; SENP8 block-1: 5.0; SENP8 block-2: 53.0*

How did O=C(Nc1sc2c(c1C(=O)O)CCC2)c1cccs1 do in these assays?
SENP6 block: 90.3*; AHR act: 7.4; EBI2 antag: -7.5; SENP7 block: 43.7; SENP8 block-1: 92.5*; SENP8 block-2: -73.3

What do the screens show for `O=C(COc1ccc(Cl)cc1Cl)NC(=S)Nc1ccccc1C(=O)O`?
SENP6 block: 63.9*; AHR act: 11.6; SENP7 block: 10.4; SENP8 block-1: 58.9*

Results for O=C(Cn1nc(-c2ccc(Cl)cc2)ccc1=O)NCc1ccc2c(c1)OCO2 ?
SENP6 block: 12.7; AHR act: 53.9*; EBI2 antag: -6.5; SENP7 block: -3.3; SENP8 block-1: 0.9; SENP8 block-2: 10.8

Results for Cc1ccc(C)c(NC(=O)CCN2CCN(CCO)CC2)c1 ?
SENP6 block: -9.3; AHR act: -1.2; EBI2 antag: -4.7; SENP7 block: 2.0; SENP8 block-1: 0.7; SENP8 block-2: 17.2

Results for C[C@H](CO)N1C[C@H](C)[C@@H](CN(C)C(=O)Nc2ccc(C(F)(F)F)cc2)Oc2ccc(NS(=O)(=O)c3cccs3)cc2C1=O ?
SENP6 block: -20.3; AHR act: 1.1; EBI2 antag: 3.0; SENP7 block: -7.3; SENP8 block-1: -16.7; SENP8 block-2: 14.4

How did Cc1ccc2nc3ccc(N4CCCC4)nn3c(=O)c2c1 do in these assays?
SENP6 block: -9.7; AHR act: -3.6; EBI2 antag: -8.2; SENP7 block: 3.0; SENP8 block-1: -2.6; SENP8 block-2: -425.4
